Hit rate of the full screen: of about 310,000 compounds, about 18,000 (5.8%) were called active. Roughly 22% stayed inconclusive and do not appear here. What follows is part of a selection rich in actives, with near analogues and random picks from the rest. A number with no mark means an inactive call. Calls come from the whole dose curve; as a rule, active = well fitted inhibition curve with a large enough effect; inconclusive = small, poorly fitted or top-dose-only effect, or another doubt; inactive = no such curve, though single readings can be large or run the other way.
Test: Primary qHTS for delayed death inhibitors of the malarial parasite plastid, 48 hour incubation
Details: P. falciparum luciferase growth in erythrocytes; series mostly up to 28.7 µM; activity change, negative = inhibition: at the top concentration
Outline: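 Cell-based growth assay: transgenic P. falciparum expressing firefly luciferase, cultured in red cells within RPMI 1640 containing 0.5% w/v Albumax, 24 mM bicarbonate and gentamycin. A drop in luciferase activity indicates inhibition.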
% is set by controls: 0 for no effect and ±100 for the full control effect; potency is the fitted concentration of half-maximal effect.

Row | SMILES | activity change, negative = inhibition | Potency
1 | COCCN1CCN(C(=O)c2cc(COc3ccc(F)cc3Cl)on2)CC1 | 5.96% | –
2 | CC(C)(CNC(=O)CNC(=O)C1CCCCC1)N1CCOCC1 | -4.63% | –
3 | O=C(NCCC1CCCCN1S(=O)(=O)c1ccccc1)C(=O)NCC1CCCO1 (centres undefined) | 31.8% | –
4 | CCc1ccc(N(C(=O)c2csnn2)C(C(=O)NC2CCCCC2)c2ccncc2)cc1 (centres undefined) | -0.523% | –
5 | Cc1ccc(S(=O)(=O)N2CCC(C(=O)OCC(=O)N(C)c3ccccc3)CC2)cc1C | -32.8% | –
6 | CCC(=O)c1ccc(OC(=O)/C=C/c2cc(OC)c(OC)c(OC)c2)cc1 | 10.4% | –
7 | COCCNC(=O)c1ccc2nc(Cc3ccc(OC)c(OC)c3)oc2c1 | 4.16% | –
8 | COc1ccc(N(CC(=O)N2CCCCCC2)S(=O)(=O)c2ccccc2)cc1 | -24.9% | –
9 | O=c1c2ccccc2ncn1/N=C/c1ccccc1 | 280% | –
10 | Cc1ccc(S(=O)(=O)NCC(=O)Nc2ccc3c(c2)OCCO3)cc1 | -2.04% | –
11 | COc1cc(OC)cc(C(=O)NCCCn2ccnc2)c1 | 17.8% | –
12 | Cc1ccc(-c2nnc(Nc3ccc(C(=O)N(C)C)cc3)c3ccccc23)cc1S(N)(=O)=O | – | 9.28 µM (active)
13 | COc1cc(OC)c2ccc(=O)oc2c1C(CCN1CCN(c2ccccc2)CC1)c1ccc2c(c1)OCO2 (centres undefined) | – | 11.7 µM (active)
14 | O=C(COC(=O)c1ccccc1)Nc1ccc(Cl)cc1C(=O)c1ccccc1 | 12.9% | –
15 | O=C(Nc1ccc(S(=O)(=O)N2CCCCCC2)cc1)c1c(F)cccc1F | 32.2% | –
16 | Cc1sc2nc(CSCC(=O)NC3CCCCC3)[nH]c(=O)c2c1C | 47.3% | –
17 | O=C(c1cn(-c2ccccc2)nc1-c1cccnc1)N1CCN(S(=O)(=O)c2ccccc2F)CC1 | – | 11.7 µM (active)
18 | O=C(NCC(c1cccnc1)N1CCN(c2ccccc2)CC1)Oc1ccccc1 (centres undefined) | – | 13.1 µM (active)
19 | O=C(Nc1ccc(S(=O)(=O)N2CCCCC2)cc1)c1cnccn1 | 5.07% | –
20 | COc1ccc(C(=O)Nc2nc(-c3ccc(OC)cc3)c(-c3ccc([N+](=O)[O-])cc3)s2)cc1 | 37.7% | –
21 | C[N+]12CN3CN(CN(C3)C1)C2 | – | 13.1 µM (active)
22 | Cc1cccc2cc(CN(Cc3cccs3)C(c3nnnn3C3CCCC3)C(C)C)c(=O)[nH]c12 (centres undefined) | – | 2.62 µM (active)
23 | O=C(CN1C(=O)C2C3CCC(C3)C2C1=O)Oc1ccc2ccccc2c1 (centres undefined) | 8.88% | –
24 | CC(NS(=O)(=O)c1ccc(OCC(=O)N2CCCC2)cc1)c1ccccc1 (centres undefined) | -8.96% | –
25 | C#CCOCCOCCOCCNc1nc(N2CCN(C(=O)CCCCCCCCCCNC(=O)Cn3cc(CCCCCN)nn3)CC2)nc(N2CCN(C(=O)CCCCCCCCCCNC(=O)[C@H](CO)n3cc(CCCSC)nn3)CC2)n1 | – | 2.94 µM (active)
26 | CCNC(=O)NC(=O)C(C)OC(=O)c1cc(S(=O)(=O)N2CCCCCC2)ccc1OC (centres undefined) | 12% | –
27 | Cc1ccc(SCc2c(C(=O)N/N=C/c3cccnc3)nnn2-c2nonc2N)cc1 | 9.31% | –

Row | SMILES | activity change, negative = inhibition | Potency
28 | CCn1c(CN2C(=O)CSc3ccccc32)n[nH]c1=S | -12.7% | –
29 | Cc1ccc(NC(=O)CN2CCC3(O)CCCCC3C2c2ccc3c(c2)OCO3)c(C)c1 (centres undefined) | – | 10.4 µM (active)
30 | O=C(O)c1ccc(OCC2CCCO2)cc1 (centres undefined) | 10% | –
31 | COc1ccc(CNCCc2c[nH]c3ccccc23)cc1OC | -15.4% | –
32 | CC1=CC(C)(C)Nc2ccc(OC(=O)C(Cc3ccccc3)N3C(=O)C4CCCCC4C3=O)cc21 (centres undefined) | – | 13.1 µM (active)
33 | COC(=O)c1ccc(CN2CCN(CCCc3ccccc3)C(CCO)C2)cc1 (centres undefined) | -11% | –
34 | Cc1ccc(NC(=O)CN2CCc3ccccc3C2)cc1C | 8.17% | –
35 | O=C(CCC1CCCN(C(=O)c2ccc(F)c(F)c2)C1)N1CCN(c2ccccn2)CC1 (centres undefined) | -15.6% | –
36 | COc1cc(-c2noc(C3CCCN(S(=O)(=O)c4cccc(Cl)c4)C3)n2)cc(OC)c1OC (centres undefined) | – | 13.1 µM (active)
37 | CCc1ccc(NC(=O)CCNS(=O)(=O)c2cccs2)cc1 | 28.1% | –
38 | O=C(Cc1c(O)c2ccccc2[nH]c1=O)NCc1ccccc1 | 10% | –
39 | OCC[C@H]1C[C@@H](O)[C@H](O)[C@@]2(OCCc3ccccc32)O1 | 10% | –
40 | O=S(=O)(Nc1cccc(-c2ccc(N3CCOCC3)nn2)c1)c1ccc(Cl)c(Cl)c1 | 1.25% | –
41 | COc1cc(CO)ccc1OCC(=O)Nc1cccc2ccccc12 | 0.965% | –
42 | Oc1ccc2ccccc2c1C=Nc1ccccc1 | 24.6% | –
43 | COCCOC(=O)C1=C(C)NC(=O)NC1c1cc2c(cc1Br)OCO2 (centres undefined) | -13.4% | –
44 | CCCn1c(=N)n(CC(=O)c2ccc(Cl)c(Cl)c2)c2ccccc21 | – | 7.38 µM (active)
45 | Cc1cccc(C(=O)NCCCN(C)CCCNC(=O)c2cccc(C)c2)c1 | -4.59% | –
46 | CN1CCN(C(=S)SCC(=O)Nc2ccc(Cl)cc2C(=O)c2ccccc2)CC1 | 0% | –
47 | Cc1ccc(C2=NN(C(=O)CSc3nc(N)cc(N)n3)C(c3ccco3)C2)cc1 (centres undefined) | 5.49% | –
48 | Cc1ccc(C(=O)NCCc2nnc(SCC(=O)Nc3cccc(C(=O)O)c3)n2C)cc1 | 10% | –
49 | CN(CC(=O)NCc1cccnc1)S(=O)(=O)c1cc(Cl)ccc1Cl | -6.17% | –
50 | O=C(CCN1C(=O)C2CCCCC2C1=O)Nc1ccc(OC(F)F)cc1 (centres undefined) | -2.08% | –
51 | CCOC(=O)c1ccc2[nH]c3c(c2c1)CCCC3NC=O (centres undefined) | 3.34% | –
52 | Cc1ccccc1-c1nc(C#N)c(NCc2ccco2)o1 | 4.33% | –
53 | CS(=O)(=O)N(CC(=O)N1CCOCC1)c1cccc(Cl)c1Cl | 0.916% | –
54 | CCOC(=O)N1CCN(S(=O)(=O)c2cc(Br)cc3c2N(C(=O)C2CC2)CC3)CC1 | -16.7% | –

From PubChem BioAssay AID504832 (National Center for Advancing Translational Sciences (NCATS), 2011)
